# Assay outcomes from PubChem BioAssay.
# HCMV inh = inhibitors of human cytomegalovirus; HFF cells, HCMV-luciferase reporter, 72 h; stronger effect = lower value; 410,000 tested, 4.5% active; activity change, negative = inhibition, % at 57.5 µM; in the data active = activity change below about -60%; inconclusive = no clear call, values can overlap the other calls; inactive = above about -39%
#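 Screen run at 2 compound doses on HFFs infected with reporter HCMV, MOI 1 PFU/cell. Luciferase activity from cell lysates at 72 h post infection gave inhibition relative to buffer-only and Salinomycin wells.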
# FMDV antiviral = foot and mouth disease virus antiviral activity; Potency, µM (titrated, usually from 57.9 µM), most hits filed as inhibitors; 410,000 tested, 1.2% active; FMDV antiviral cell-based qHTS; calls by dose curve; tested in HEK293T cells; also: read-out not given here; nearly all actives have a fitted effect of over 45% in size
# TbPYK inhibitor = inhibitors of Trypanosoma brucei pyruvate kinase. TbPYK enzyme, Kinase-Glo Plus ATP luminescence, 45 min. AID 624173. Q57TT1. 410,000 tested, 0.12% active. Potency, µM (titrated, usually from 76.8 µM), usual class: inhibitors; also: nearly all actives have a fitted effect of over 50% in size
#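 Luminescence from Kinase-Glo Plus, added after a 45-minute room-temperature reaction, served as the end-point read-out. The enzyme and substrate were preincubated with compound before ADP (130 uM final) initiated turnover. Concentration-effect curves came from normalized qHTS data.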
# Sm TGR inh = inhibitors of Schistosoma mansoni thioredoxin glutathione reductase | purified TGR, DTNB reduction, TNB absorbance 405 nm | 360,000 tested, 3% active | Potency, µM (doses to about 114 µM), actives largely listed as inhibitors | Q962Y6 | AID 485364; also: nearly all actives have a fitted effect of over 60% in size
#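 First, TGR (20 nM dispensed) and NADPH were mixed with compound. Second, a 15 min room-temperature incubation followed. Third, further NADPH and then DTNB were added to start the reaction. Finally, TNB absorbance was monitored kinetically.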
# Giardia FBPA inh = blocks Giardia fructose-bisphosphate aldolase activity; 290,000 tested, 0.71% active; Potency, µM (titrated, usually from 59.6 µM), hits mostly inhibitors; A8B2U2; AID 2451; purified Giardia FBPA; also: nearly all actives have a fitted effect of over 55% in size
# Target sequence (A8B2U2 whole entry, looked up): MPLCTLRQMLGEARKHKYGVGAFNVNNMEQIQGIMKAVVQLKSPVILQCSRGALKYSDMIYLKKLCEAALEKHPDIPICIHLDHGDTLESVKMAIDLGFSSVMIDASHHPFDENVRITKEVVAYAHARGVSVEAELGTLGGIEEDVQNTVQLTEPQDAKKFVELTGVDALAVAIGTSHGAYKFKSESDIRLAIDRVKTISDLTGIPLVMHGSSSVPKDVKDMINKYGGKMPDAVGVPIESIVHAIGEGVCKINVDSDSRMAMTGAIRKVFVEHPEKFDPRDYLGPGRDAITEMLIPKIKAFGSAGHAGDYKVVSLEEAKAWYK
#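 40 nM FBPA preincubated 10 min at RT with compound (up to 57.5 uM final), then substrate plus GAPDH/TPI/NAD/arsenate coupling and diaphorase/resazurin added. Fluorescence read after 20 min at RT, 525/598 nm.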
# RE007 growth inh = less growth of the S. pombe RE007 Vpr strain; AID 651644; S. pombe RE007 Vpr strain, BacTiter-Glo ATP luminescence, 24 h; Potency, µM (highest dose often 92.2 µM), most hits filed as inhibitors; 360,000 tested, 0.21% active; active = well fitted falling curve with a large enough effect; inconclusive = small, poorly fitted or top-dose-only effect; inactive = no such curve, though single readings can be large or run the other way; also: nearly all actives have a fitted effect of over 50% in size
#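 Fission yeast RE007 carrying one integrated HIV-1 vpr copy, seeded at OD 0.01 in PMG+AL medium with 23 nL pinned compound. Grown 24 h at 30 degrees; viability read by BacTiter-Glo luminescence after 5 min.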
# A number is an active result; . = inactive; ? = inconclusive; / = no result given; [ ] = another dose, or the depositor's remark. The list is not random: actives were taken first. Their share in the collection is about 7.7%. Unless noted, calls follow the shape of the dose curve; as a rule, active = well fitted curve in the direction sought with a large enough effect; inconclusive = small, poorly fitted or top-dose-only effect, or another doubt; inactive = no such curve, though single readings can be large; an effect the other way counts as inactive or inconclusive.
SMILES,HCMV inh,FMDV antiviral,TbPYK inhibitor,Sm TGR inh,Giardia FBPA inh,RE007 growth inh
Cc1ccc(-n2c(=O)c3c4c(sc3n(Cc3ccccc3C)c2=O)CCC4)cc1C,.,.,.,.,/,/
COCCN1C(=O)C(CC(=O)Nc2ccccc2)SC1=Nc1ccc(OC)cc1 (configuration not stated),.,.,.,.,.,.
Cc1cn2c(=O)cc(COc3cccc(NC(=O)c4ccccc4C)c3)nc2s1,-68.7,.,.,.,/,/
Cn1c(=O)c2c(SCc3ccccc3)nc(-c3ccco3)nc2n(C)c1=O,/,/,/,.,.,/
COC(=O)c1ccccc1NC(=O)c1c(NC(=O)c2ccco2)sc2c1CCC(C(C)(C)C)C2 (configuration not stated),.,.,.,.,/,/
CC(C)NC(=S)NC(=O)c1ccc(-c2ccccc2)cc1,-81,.,.,?,.,.
CN=C1C([N+](=O)[O-])=CC=C2C1=NC1(CCCCC1)N2O,.,.,.,?,5µM,.
COc1ccc2c(c1)O[C@@H](c1ccc3c(c1)OCO3)[C@H](OC(=O)Nc1ccc(OC(F)F)cc1)C2=O,/,/,/,/,.,/
O=C(Nc1cccc(C(F)(F)F)c1)c1cc2nc(-c3ccccc3)cc(C(F)(F)F)n2n1,.,.,.,.,/,/
CCc1nc(SCC(=O)N2CCN(C(=O)c3ccco3)CC2)c2c3c(sc2n1)CCCC3,.,?,.,.,.,.
C=CCn1c(O)c(N=Nc2ccccc2C)c2ccccc21,.,.,.,18µM,.,.
COc1ccc(Br)cc1C(=O)Nc1cccc(-c2nnc(-c3ccco3)o2)c1,?,/,.,/,/,.
N#C/C(=C\c1ccc(Cl)cc1Cl)c1nc(-c2cccc(Cl)c2)cs1,.,.,.,.,/,/
O=[N+]([O-])c1cc2ccccc2c(O)c1O,-100,.,?,/,/,.
CCC1=Nc2cc(C(=O)NCCN3CCOCC3)ccc2Sc2ccc(C)cc21,.,.,.,.,.,.
O=C(Nc1cccc2ccccc12)c1cnsn1,-64,.,.,.,.,.
CCN(CC)c1ccc(N=Cc2c(O)n(Cc3ccco3)c(=O)[nH]c2=O)cc1,.,.,.,.,.,.
Cc1cc(C(=O)COC(=O)c2cc(Cl)c(O)c(Cl)c2)c(C)n1C,.,.,.,50.1µM,/,.
O=C(NCCc1ccc(Cl)cc1)c1ccc(CS(=O)(=O)Cc2ccc(Cl)cc2)o1,.,.,.,.,/,/
O=C1N/C(=C/c2ccc(N3CCOCC3)o2)C(=O)N1c1ccccc1,.,?,?,8.9µM,?,.
CC/C(=C/c1sc2ccccc2[n+]1CC)SC,.,?,.,.,.,.
COc1cc(/C=N/NC(=O)c2cccc(NC(=O)c3ccccc3C)c2)ccc1O,.,.,.,.,.,.
O=C(C[n+]1ccc(-c2cc(C(=O)Nc3cccc(C(F)(F)F)c3)c3ccccc3n2)cc1)c1cccc([N+](=O)[O-])c1,-66.3,?,.,44.7µM,.,.
O=C(NCCN1CCC(n2c(=O)[nH]c3cc(Cl)ccc32)CC1)c1ccc(F)cc1,.,/,/,/,/,/
CCCC1=Nc2cc(C(=O)NC3CCCC3)ccc2Sc2ccc(C)cc21,-79,.,.,.,/,/
SMILES,HCMV inh,FMDV antiviral,TbPYK inhibitor,Sm TGR inh,Giardia FBPA inh,RE007 growth inh
CCN(CC)CCn1c(=N)n(CCOc2ccccc2Cl)c2ccccc21,-99,?,.,.,/,/
COc1cccc(CNc2nc(NCC3CC3)nc3ccsc23)c1,-71.3,.,.,/,/,.
O=C(O)COc1ccccc1C(Nc1ccccn1)c1cc(Cl)c2cccnc2c1O (configuration not stated),.,.,.,0.398µM,?,.
COc1ccc(-c2nc(CSCC(=O)NCc3ccco3)c(C)o2)cc1,/,?,.,45µM,.,.
NC(CO)c1csc(Nc2ccc(C(F)(F)F)cn2)n1 (configuration not stated),.,.,.,/,/,.
CC(C)NS(=O)(=O)c1ccc(CCC(=O)NCc2ccccn2)cc1,.,.,.,100µM,.,.
CCC(=O)Nc1sc2c(c1C(=O)Nc1ccccc1C)CCC(C)C2 (configuration not stated),.,.,.,.,/,/
CCn1c(=N)c(C(=O)NC2CCCC2)cc2c(=O)n3cc(C)ccc3nc21,.,.,.,.,/,/
CCn1c(=O)c2cc(C(=O)NC3CCC(C)CC3)sc2c2ccccc21 (configuration not stated),-67,.,.,.,/,/
O=c1oc2ccccc2cc1-c1ccccc1,.,.,.,.,.,.
CC(C)c1ccc(NC(=O)c2cc(S(=O)(=O)N3CCCC3)c[nH]2)cc1,-77,.,.,.,.,.
O=[N+]([O-])c1cc([N+](=O)[O-])c2nonc2c1Nc1ccccc1O,?,.,.,50µM,.,.
O=C1CC(c2nc3ccccc3[nH]2)CN1c1ccccc1F (configuration not stated),.,.,.,.,.,.
CCOC(=O)c1ccc(N=c2sc(C(=O)OC)cc(=O)n2Cc2ccco2)cc1,.,.,.,.,.,.
CC[n+]1ccccc1/C=C1\Sc2ccc(C)cc2N1C,-97,?,.,.,.,?
O=C1CC(Sc2nnnn2C2CCCCC2)C(=O)N1c1ccccc1 (configuration not stated),-69.2,/,.,3.16µM,.,?
FC(F)(F)c1ccccc1-c1ccc2ncnc(NCc3cccs3)c2c1,/,.,/,/,.,/
COc1ccc(C2C(C#N)=C(N)Oc3cc(C)n(Cc4ccco4)c(=O)c32)cc1 (configuration not stated),.,.,?,32µM,?,.
Cc1cccc(-c2nnc(C3CCN(S(=O)(=O)c4cccc(Cl)c4)CC3)o2)c1,-94,.,?,.,/,/
CC(=O)N1CCN(Cc2nc3cc(NC(=O)c4ccccc4Cl)ccc3n2C)CC1,.,.,.,/,.,.
c1ccc(-c2ccc(-c3nc(-c4ccncc4)no3)cc2)cc1,-72,/,.,.[11.4 µM],.,.
CCn1c(SCC(=O)N/N=C/c2ccc(C)o2)nnc1-c1ccc(C(C)(C)C)cc1,.,32µM,.,.,.,.
COc1ccc(N/C=C2\CCOC2=O)cc1,.,.,.,.,.,.
CCC1CN(CCNC(=O)c2ccc(N3CCOCC3)cc2)Cc2cc(OC)ccc2O1 (configuration not stated),/,.,/,/,/,/
COc1cc2nc(SCC(=O)NCc3ccco3)n(Cc3ccc(Cl)cc3)c(=O)c2cc1OC,-68.9,.,.,.,.,.
